{
  "source": "PubChem BioAssay AID1645855",
  "about": "(Buhrlage Lab, Dana-Farber Cancer Institute and Novartis …, 2021)",
  "note": "Screen size: about 47,000 compounds; about 3,100 (6.6%) were called active. The sample holds actives, similar compounds and a random draw of the others, so the mix is not that of the screen. A number with no mark means an inactive call. No stated cut-off is given here; in the data, active means inhibition above about 30%; inactive means the rest.",
  "data": [
    {"molecular_target": "Ubiquitin carboxyl-terminal hydrolase 17-like protein 5 (Homo sapiens) (UniProt A8MUK1)", "sequence (A8MUK1 whole entry, looked up)": "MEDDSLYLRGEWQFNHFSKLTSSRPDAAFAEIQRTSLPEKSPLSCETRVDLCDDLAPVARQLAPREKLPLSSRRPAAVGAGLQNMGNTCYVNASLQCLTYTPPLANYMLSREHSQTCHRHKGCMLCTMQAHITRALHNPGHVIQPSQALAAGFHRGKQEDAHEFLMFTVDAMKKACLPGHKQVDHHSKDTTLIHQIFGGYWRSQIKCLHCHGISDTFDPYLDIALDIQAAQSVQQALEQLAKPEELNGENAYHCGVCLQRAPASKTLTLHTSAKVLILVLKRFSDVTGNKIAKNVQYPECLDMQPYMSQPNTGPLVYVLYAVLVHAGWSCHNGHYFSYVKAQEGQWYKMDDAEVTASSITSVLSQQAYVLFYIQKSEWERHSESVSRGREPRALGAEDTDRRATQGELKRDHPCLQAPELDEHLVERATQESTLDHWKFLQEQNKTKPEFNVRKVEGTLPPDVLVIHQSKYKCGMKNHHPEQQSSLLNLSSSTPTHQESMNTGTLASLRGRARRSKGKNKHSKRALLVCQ", "assay": "inhibitors of human USP17 deubiquitinase (AID 1645855)", "conditions": "purified USP17, Ub-rhodamine cleavage fluorescence, 3 h; at 50 µM; hits give high values", "values": [
      {"smiles": "CCC1(c2ccccc2)NC(=O)N(CC(=O)Nc2ccc(C)c([N+](=O)[O-])c2)C1=O", "note": "(centres undefined)", "inhibition": "-6.64%"},
      {"smiles": "CC1(C(=O)NCc2cccc(Cl)c2)Oc2cccnc2NC1=O", "note": "(centres undefined)", "inhibition": "-7.83%"},
      {"smiles": "C=C(NC(=O)C(=C)NC(=O)c1csc(C2=N[C@@H]3c4csc(n4)[C@H]4NC(=O)c5csc(n5)[C@H]([C@](C)(O)[C@@H](C)O)NC(=O)C5CSC(=N5)/C(=C/C)NC(=O)C([C@@H](C)O)NC(=O)c5csc(n5)[C@]3(CC2)NC(=O)[C@H](C)NC(=O)C(=C)NC(=O)[C@H](C)NC(=O)C([C@@H](C)CC)NC2C=Cc3c(C(C)O)cc(nc3[C@H]2O)C(=O)OC4C)n1)C(N)=O", "note": "(some centres undefined)", "inhibition": "53.2% (active)"},
      {"smiles": "O=C(CCc1nnc2ccc(N3CCCC3)nn12)NCc1ccc(F)cc1", "inhibition": "11.5%"},
      {"smiles": "O=C(Nc1ccc2sc(NC(=O)C3CCCCC3)nc2c1)NC1CCCC1", "inhibition": "20.6%"},
      {"smiles": "Cc1ccc2occ(CC(=O)Nc3sc4c(c3C(=O)NCc3cccnc3)CCCC4)c2c1", "inhibition": "33.6% (active)"},
      {"smiles": "O=c1c2[nH]c3ccc(Cl)cc3c2ncn1Cc1cccnc1", "inhibition": "-5.96%"},
      {"smiles": "COc1cc(O)sc1C=Nc1ccc(Oc2ccccc2)cc1", "inhibition": "9.93%"},
      {"smiles": "Cc1ccccc1NC(=O)Cc1csc2nc(-c3ccc(F)cc3)cn12", "inhibition": "86% (active)"},
      {"smiles": "CCOCCCNc1ncnc2c1sc1nc(N3CCOCC3)c3c(c12)CC(C)(C)OC3", "inhibition": "-1.37%"},
      {"smiles": "Cc1ccc(-c2nnc(NC(=O)C(c3ccccc3)c3ccccc3)o2)c(C)c1", "inhibition": "2.51%"},
      {"smiles": "CC1CCN(C(=O)CSc2ccc3nnc(-c4cccc(F)c4)n3n2)CC1", "inhibition": "-2.06%"},
      {"smiles": "O=C(CCc1nnc2ccc(N3CCCCC3)nn12)NCCC1=CCCCC1", "inhibition": "1.2%"},
      {"smiles": "Cn1c(CCNC(=O)c2ccc(C(C)(C)C)cc2)nc2cccnc21", "inhibition": "-167%"},
      {"smiles": "O=C(O)COc1ccccc1C(c1c[nH]c2ccccc12)c1c[nH]c2ccccc12", "inhibition": "-15.6%"},
      {"smiles": "O=C(c1cccnc1)N1CCN(c2cc(-c3ccccc3)[nH]n2)CC1", "inhibition": "-26.3%"},
      {"smiles": "O=C(N[C@@H]1C[C@@H](Oc2cccnc2)[C@H](O)[C@H]1N1CCCCC1)c1cnco1", "inhibition": "-6.77%"},
      {"smiles": "COc1ccc(NS(=O)(=O)c2cc(NC(=O)CC(=O)c3ccc([N+](=O)[O-])cc3)ccc2C)cc1", "inhibition": "39.9% (active)"},
      {"smiles": "CC(C)NC(=O)N1CCCN(C2CCN(Cc3ccccc3)C2=O)CC1", "note": "(centres undefined)", "inhibition": "-36.9%"},
      {"smiles": "Cc1ccccc1CNC(=O)Cn1c(=O)ccn(Cc2ccc(F)cc2)c1=O", "inhibition": "42.9% (active)"},
      {"smiles": "COc1cc2c(c(OC)c1OC)-c1ccc(NCCc3ccc(S(N)(=O)=O)cc3)c(=O)cc1[C@@H](NC(C)=O)CC2", "inhibition": "-68.9%"},
      {"smiles": "COc1ccc(NC(=O)c2c(N3CCCC3=O)c3cc(F)ccc3n2C)cc1Cl", "inhibition": "-15.2%"},
      {"smiles": "Cc1nn(C)c(C)c1CN(C(=O)Cn1cc(C(C)C)nn1)C1CC1", "inhibition": "-1.87%"},
      {"smiles": "COCCN1C[C@@]23CN(C(=O)NCc4ccccc4)C[C@@H](C[C@@H]2S1(=O)=O)O3", "inhibition": "12.1%"},
      {"smiles": "Cc1cc(-c2cncnc2-c2ccc(CNC(=O)Cc3ccccc3C)cc2)on1", "inhibition": "18.8%"},
      {"smiles": "Cc1cc(N2CCCC2)ccc1CN1CCCC(c2nnc3n2CCNCC3)C1", "note": "(centres undefined)", "inhibition": "-63.9%"},
      {"smiles": "O=S(=O)(c1ccc(S(=O)(=O)N2CCN3CCCC3C2)cc1)N1CCOCC1", "note": "(centres undefined)", "inhibition": "-8.52%"},
      {"smiles": "O=C(CSc1ncnc2c1oc1ccccc12)NC1CCCC1", "inhibition": "61.3% (active)"},
      {"smiles": "CN(C)C(CNC(=O)c1ccccc1Br)Cc1ccccc1", "note": "(centres undefined)", "inhibition": "14.4%"},
      {"smiles": "O=C(Cc1cccc(F)c1)NC1(c2nc(C3CC3)no2)CCCCC1", "inhibition": "5.03%"},
      {"smiles": "CN1Cc2c(C(=O)NCC3CCCO3)ncn2-c2ccccc2S1(=O)=O", "note": "(centres undefined)", "inhibition": "-13.6%"},
      {"smiles": "O=C1N[C@H]2OCCC[C@H]2[C@H](c2ccccc2C(=O)O)N1", "inhibition": "-6.46%"},
      {"smiles": "Cc1cc2oc(C(=O)Nc3ccc4c(c3)NC(=O)CO4)c(C)c2cc1Cl", "inhibition": "11.8%"},
      {"smiles": "CCCOc1ccc(C2CN3C(=O)N(c4cccc(C(C)=O)c4)C(=O)[C@]3(C)c3[nH]c4ccccc4c32)cc1OCC", "note": "(some centres undefined)", "inhibition": "2.94%"},
      {"smiles": "O=C1N(c2cccc(F)c2)c2ncccc2S(=O)(=O)N1Cc1ccccc1", "inhibition": "2.92%"},
      {"smiles": "COC(=O)c1cccc(N(C(=O)c2cnccn2)C(C(=O)NC2CCCCC2)c2ccc(OC)c(OC)c2)c1", "note": "(centres undefined)", "inhibition": "-9.26%"},
      {"smiles": "CCCOc1ccc(-c2csc3ncn(CCc4ccccc4)c(=O)c23)cc1", "inhibition": "13.1%"},
      {"smiles": "O=C1NCCCCC1NS(=O)(=O)c1ccc2c(c1)CCO2", "note": "(centres undefined)", "inhibition": "2.39%"},
      {"smiles": "Cc1noc2nc(C3CC3)cc(C(=O)Nc3nc4ccccc4s3)c12", "inhibition": "-4.21%"},
      {"smiles": "O=C1CCC(=O)N(O)CCCCCNC(=O)CCC(=O)N(O)CCCCCNC(=O)CCC(=O)N(O)CCCCCN1", "inhibition": "23.5%"},
      {"smiles": "CCOC(=O)c1cc2c(ccn2-c2ccc(F)cc2)n1Cc1ncc(C)c(OC)c1C", "inhibition": "-32%"},
      {"smiles": "Fc1ccc(-n2cc(-c3ccccc3)c3c(NCc4ccco4)ncnc32)cc1", "inhibition": "-3.63%"},
      {"smiles": "COc1cnc(-c2ccccn2)nc1Sc1ccc(Cl)cc1Cl", "inhibition": "-0.938%"},
      {"smiles": "Cc1csc(C2(NC(=O)Cc3cc(C)on3)CCCC2)n1", "inhibition": "31.4% (active)"},
      {"smiles": "Cc1ccc2[nH]cc(C(C(=O)O)N3CCN(c4ccc(C(F)(F)F)cn4)CC3)c2c1", "note": "(centres undefined)", "inhibition": "-4.78%"},
      {"smiles": "O=C(Nc1cccnc1Cl)c1noc2c1COc1ccccc1-2", "inhibition": "15%"},
      {"smiles": "CCC(Oc1ccccc1)C(=O)NCc1ccc2c(c1)OCO2", "note": "(centres undefined)", "inhibition": "-0.19%"},
      {"smiles": "COc1cccc(NC(=O)N2CC[C@H]3N(C)CC[C@@]3(C(=O)N3CCCC3)CC2)c1", "inhibition": "-21.3%"},
      {"smiles": "N#Cc1ccc(OCC(=O)Nc2ccccc2N2CCCCC2)cc1", "inhibition": "8.45%"},
      {"smiles": "COCCCNC(=O)[C@H](Cc1ccccc1)NC(=O)N1CCn2c1nc1ccccc12", "inhibition": "-0.405%"},
      {"smiles": "NC(=O)c1ccccc1OCC(=O)Nc1cc(Cl)ccc1Oc1ccccc1", "inhibition": "-1.08%"},
      {"smiles": "CC(C)(C)C(=O)Nc1ccc(SCc2nnc(-c3ccccc3)o2)cc1", "inhibition": "2.2%"},
      {"smiles": "Cc1cc(C)n(Cc2c(C(=O)NCc3ccc(F)cc3)noc2C)n1", "inhibition": "-5.62%"},
      {"smiles": "Clc1cc2nc(N3CCN(c4ccccn4)CC3)c3nncn3c2cc1Cl", "inhibition": "31.5% (active)"},
      {"smiles": "CCOC(=O)c1cc(C)nc2c1c(=O)n(Cc1nc(-c3ccccc3)oc1C)c(=O)n2C", "inhibition": "-6.3%"},
      {"smiles": "CC(=O)N1CCc2cc(C(O)CN3CCN(c4ccccc4)CC3)ccc21", "note": "(centres undefined)", "inhibition": "47.6% (active)"},
      {"smiles": "O=C(NC1CC1)C1CCN(c2ncccc2-c2nc(-c3ccccc3)no2)CC1", "inhibition": "17.4%"},
      {"smiles": "Cc1ccc2[nH]c3c(=O)n(Cc4ccccn4)cnc3c2c1", "inhibition": "48.9% (active)"},
      {"smiles": "O=c1c2ccccc2c(-c2nc(-c3ccncc3)no2)cn1-c1ccc(F)cc1", "inhibition": "37.7% (active)"}
    ]}
  ]
}
